This is a sample that favours compounds with a hit; in the whole collection about 32% have one here.
CYP2C19 inh: human CYP2C19 inhibition | P33261 | CYP2C19 Supersomes, luciferin-H EGE luminescence, 30 min | inhibition, % at 5 µM | 96,000 tested, 21% active | AID 778;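 active = CYP2C19 inhibition above a set limit at 5 µM in the primary screen, cut at about 50% in these data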
CYP2C19 act: activators of human cytochrome P450 2C19 | P33261 | recombinant CYP2C19, luciferin-H EGE luminescence; active compounds read high; 0 = fully inhibited enzyme, 1 = untreated enzyme | activation factor at 5 µM | 96,000 tested, under 10 active;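 active = activation factor of at least 2 at 5 µM in the primary screen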
PostGolgi yeast: growth inhibition of a yeast mutant, post-Golgi transport screen; AID 739; 98,000 tested, 0.9% active; post-Golgi transport phenotypic cell assay; inhibition, % at 10 µM;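 note: yeast cells grown in 1536-well plates; yeast grown about 18 h at 30C before absorbance read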
PostGolgi ctrl: yeast control strain growth, post-Golgi counter-screen. efflux-deficient yeast background strain, growth absorbance A615, 16 h. inhibition, % at 10 µM. 98,000 tested, 5% active
CYP2C9 inhib: human CYP2C9 inhibition. P11712. CYP2C9 Supersomes, luciferin-H conversion, luminescence. inhibition, % at 5 µM. 96,000 tested, 20% active;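 active = blocking of liver enzyme CYP2C9 beyond about 50% at 5 µM, limit read from the data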
Target sequence (P11712 whole entry, looked up): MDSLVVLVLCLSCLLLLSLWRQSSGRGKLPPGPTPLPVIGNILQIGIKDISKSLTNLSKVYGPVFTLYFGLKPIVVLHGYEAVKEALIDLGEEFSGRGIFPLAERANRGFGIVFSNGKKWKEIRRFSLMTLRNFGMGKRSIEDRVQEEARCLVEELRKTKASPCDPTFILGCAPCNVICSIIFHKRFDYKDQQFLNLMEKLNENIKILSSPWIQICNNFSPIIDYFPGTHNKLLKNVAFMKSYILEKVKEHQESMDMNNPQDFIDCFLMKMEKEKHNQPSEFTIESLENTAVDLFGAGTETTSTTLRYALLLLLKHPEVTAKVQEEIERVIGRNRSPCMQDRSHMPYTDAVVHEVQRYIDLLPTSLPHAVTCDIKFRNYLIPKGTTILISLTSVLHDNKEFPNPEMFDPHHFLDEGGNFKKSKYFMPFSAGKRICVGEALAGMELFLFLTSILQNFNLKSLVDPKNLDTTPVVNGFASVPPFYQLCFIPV
CYP2C9 activ: activators of human CYP2C9; activation factor at 5 µM; P11712; AID 1024; 96,000 tested, 1.4% active; recombinant CYP2C9, luciferin-H conversion, luminescence; active compounds read high; factor 1 = untreated enzyme, 0 = blocked;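 active = activation factor of 2 or more for CYP2C9 at a 5 µM dose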
Each line names hits and unclear results; the compound was inactive in the other large screens. Cut-off read from the data, not from the text of the source, unless noted: active = inhibition above about 30%; inactive = the rest.

O=C(COc1cccc(NC(=O)c2ccco2)c1)c1ccccc1	none
COCCCn1c(SCC(=O)Nc2cccc(C)n2)nnc1-c1ccco1	none
CCOC(=O)c1c(NC(=O)Cc2cccs2)sc2c1CCCC2	PostGolgi ctrl 37
O=C(Nc1ccccc1Oc1ccccc1)c1ccc(Br)o1	PostGolgi ctrl 51
Cc1cc(-c2ccccc2)nc(SCc2ccc(C(=O)O)o2)n1	none
O=C(CCCOc1ccccc1)N1CCCCC1	CYP2C19 inh 56.3
CCOC(=O)CSc1nc(C)c(C(C)=O)cc1C#N	none
O=C1c2ccccc2-c2c1nc1c([n+]2[O-])CCCC1	none
CCCC1=C(C(=O)OCC)C(c2ccccc2OC)NC(=O)N1 (stereo not drawn)	none
Cc1ccc(OCCCn2c(CO)nc3ccccc32)cc1	CYP2C19 inh 95.2, PostGolgi yeast 36.7, CYP2C9 inhib 53.3
S=C(NCc1ccccc1)NCC1COc2ccccc2O1 (stereo not drawn)	CYP2C19 inh 93, CYP2C9 inhib 81
CN(O)/C=c1/ccc2c(n1)C(=O)C=CC=2	none (no result: CYP2C19 inh, CYP2C19 act, CYP2C9 inhib, CYP2C9 activ)
CCN(CC)C(=O)C1CCCN(Cc2ccc3c(c2)OCO3)C1 (stereo not drawn)	none
COCCCNC(=O)CN(c1ccc(Cl)c(Cl)c1)S(C)(=O)=O	none
CCCNC(=O)c1ccccc1C(=O)NCCC	none
Cc1[nH]cnc1CSCCN	CYP2C9 inhib 73.6
Cc1ccc([N+](=O)[O-])cc1-c1[nH]c(-c2ccc(O)c(O)c2)nc1-c1ccccc1	CYP2C19 inh 51.6, CYP2C9 inhib 88.5
O=C1CC(c2ccc(Cl)cc2)CC(O)=C1C=NCCN1CCNCC1 (stereo not drawn)	none
Cc1ccc2c(c1)-c1c(cnn1CC(=O)N(CCC#N)c1ccccc1)CO2	none
CC(=O)Nc1cc(C(=O)N2CCCC2)ccc1Sc1ccc(C)cc1	CYP2C19 inh 65
COc1ccc(N(CC(=O)Nc2cccc(OC)c2)S(=O)(=O)c2c(C)nn(C)c2C)cc1	CYP2C19 inh 74.7, CYP2C9 inhib 82.8
O=C1c2ccccc2C(=O)N1C/C=C/CN1C(=O)c2ccccc2C1=O	none
CCOc1ccccc1C(=O)OCC(=O)Nc1ncc(C(F)(F)F)cc1Cl	CYP2C19 inh 93
COc1ccc(S(=O)(=O)N2CCN(Cc3ccc(Cl)cc3)CC2)cc1	CYP2C19 inh 63
FC(F)(F)c1cccc(N2CCN(c3ccc4nnc(-c5ccccc5)n4n3)CC2)c1	none
Cc1cc(C)n(-c2nc3c(c(=O)[nH]c(=O)n3C)n2CC(C)C)n1	none
O=C(Nc1ccccc1-c1ccccc1)NC1CCN(C(=O)N2CCOCC2)CC1	none (no result: CYP2C19 inh, CYP2C19 act, CYP2C9 inhib, CYP2C9 activ)
CCCCCn1c(CN2CCN(c3cccc(Cl)c3)CC2)nc2c1c(=O)[nH]c(=O)n2C	PostGolgi ctrl 45, CYP2C9 inhib 59
CCOc1ccccc1N1CCN(C/C=C/c2ccc(N(C)C)cc2)CC1	none
CCOC(=O)c1c(C)[nH]c(NC(=O)N2CCOCC2)c1C	none
O=C(NC(CSCc1ccccc1)C(=O)N/N=C/c1ccc(O)cc1O)c1ccc([N+](=O)[O-])cc1 (stereo not drawn)	none
CC(=O)Nc1ccc(S(=O)(=O)N[C@H](C(=O)O)C(C)C)cc1	none
COc1ccc(OC)c(NC2c3ccccc3C(=O)N2c2cccnc2)c1 (stereo not drawn)	CYP2C19 inh 57, CYP2C9 inhib 67
Cc1nc2c(C(=O)N3CCCCC3)cnn2c(C)c1Cc1ccccc1F	CYP2C19 inh 79
COc1ccc(S(=O)(=O)NCCSc2ccccc2)cc1OC	CYP2C19 inh 97.2, CYP2C9 activ 2.4
Cc1cc(NCCCN2CCOCC2)n2c(nc3ccccc32)c1C#N	CYP2C19 inh 50.7
CC1(C)Cc2c(ccc3ccccc23)C(=O)N1	none
COc1ccccc1N1CCN(C(c2cc3cc(C)ccc3[nH]c2=O)c2nnnn2C2CCCC2)CC1 (stereo not drawn)	none
CC(Oc1ccccc1Cl)C(=O)/C=C/N(C)C (stereo not drawn)	none
CCn1ncc(C2=NOC(C(=O)Nc3cccc(C(C)=O)c3)C2)c1C (stereo not drawn)	none
COc1cc(OC)cc(-c2nc3ccccc3s2)c1	none
CCCCn1c(=O)n(CC(=O)Nc2ccc(C)c(Cl)c2)c(=O)c2c1ncn2Cc1ccco1	CYP2C19 inh 51, CYP2C9 inhib 62
CC(=O)c1c(C)[nH]c(C(=O)NC2=NCCS2)c1C	CYP2C9 inhib 64.0
N=C1C(c2ccccc2)=C(O)CN1c1ccc2c(c1)OCO2	none
N#Cc1ccc(Cn2c(=O)c(C#N)c3n(c2=O)CCC3)cc1	CYP2C19 inh 89.4
NS(=O)(=O)c1ccc(CCNc2ncnc3sccc23)cc1	CYP2C19 inh 82.8
NC(=O)c1ncc(C(F)(F)F)cc1Oc1ccc(C(F)(F)F)cc1	CYP2C19 inh 75
CC(C)=CC(=O)NCCc1ccccc1	none
O=C(CN1C(=O)c2ccccc2S1(=O)=O)N1CCN(c2ccc(F)cc2)CC1	none
CCCCOc1ccc(CNC(=S)N/N=C/c2ccc(OC)c(OC)c2)cc1	PostGolgi ctrl 33, CYP2C9 inhib 60
CC1CCCC(NC(=O)c2cn(C)c3ccc(S(=O)(=O)N4CCCC4)cc3c2=O)C1C (stereo not drawn)	CYP2C9 inhib 73
CN(C)S(=O)(=O)CC12CCC(CC1=O)C2(C)C (stereo not drawn)	none
CSc1nnc2c3ccccc3n(CCc3ccccc3)c2n1	CYP2C19 inh 61
CCOC(=O)CN(C(=O)CSc1nnc2c(n1)[nH]c1c(C)cc(C)cc12)c1ccccc1	none
Cc1ccc(S(=O)(=O)N/N=C2/CC(c3ccccc3)Oc3ccccc32)cc1 (stereo not drawn)	PostGolgi ctrl 32.7, CYP2C9 inhib 79.5
CC(NS(=O)(=O)c1ccc(Br)cc1)C(c1cccs1)N1CCN(C)CC1 (stereo not drawn)	CYP2C19 inh 100
Cn1c(=O)c2[nH]c(CNCc3ccccc3Cl)nc2n(C)c1=O	none
CCCCP(=O)(CCCC)Cc1ccccc1O	none
Cc1occc1C(=O)Nc1cccc(C(=O)O)c1	CYP2C19 inh 71.0
CC(=O)Nc1ccc(NC(=O)C(C)OC(=O)c2ccc(OCc3c(C)noc3C)cc2)cc1 (stereo not drawn)	none
C=CCSC1=C(C#N)C(c2ccccc2OCC)CC(=O)N1 (stereo not drawn)	CYP2C19 inh 93, CYP2C9 inhib 71
COC(=O)c1ccccc1NC(=S)NC(=O)c1cccc2ccccc12	none
O=C(O)c1cc2ccc3ccccc3c2[nH]1	none
CC(C)(C)NC(=O)CN(C(=O)CNC(=O)c1cccs1)c1ccc2c(c1)OCCO2	CYP2C9 inhib 80
N#CCN1CCN(CCC(=O)Nc2ccc(OCc3ccccc3)cc2)CC1	none
COCCn1c(SCC(=O)Nc2cccc(OC)c2)nnc1-c1ccccc1	none

Screening data as filed in PubChem BioAssay.
